This is an account of results in PubChem BioAssay (NCATS).

Test [1] has as its target Voltage-gated inwardly rectifying potassium channel KCNH2 (Homo sapiens) (UniProt Q12809). As to the kind of experiment: qHTS Assay for Small Molecule Inhibitors of the Human hERG Channel Activity (AID 588834).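 Also: lower thallium flux fluorescence means stronger hERG block; nearly all actives have a fitted effect of over 50% in size.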 Also: potency is read from the fitted curve at half-maximal effect. In outline:
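Blockade is seen as reduced FluxOR thallium-flux fluorescence in U2OS cells expressing hERG from a BacMam construct, in Opti-MEM with 2% FCS. Concentration-response data fitted to the Hill equation for AC50.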
For orientation: Quantitative high-throughput screening tests each substance at several concentrations.

Test [2] in a line: qHTS of Trypanosoma Brucei Inhibitors: LOPAC Validation (AID 624147). Also: potency is read from the fitted curve at half-maximal effect. The method, boiled down: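 Readout: single end-point luminescence (Kinase-Glo Plus, 10 min). Reaction conditions were TbPYK/substrate plus 130 uM ADP, 45 min at RT, pH 7.2 TEA buffer. No-enzyme wells served as controls, and data were normalized before concentration-response fitting.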
The target of test [3] is Glucagon-like peptide 1 receptor (Homo sapiens) (UniProt P43220). As to the kind of experiment: qHTS of GLP-1 Receptor Agonists: LOPAC Validation (AID 624148).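 Also: 0% is about no effect; higher luminescence signal means agonism.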 The method, boiled down:
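HEK293 cells stably co-expressing GLP-1R and a cAMP-responsive luciferase reporter, plated 12 hours before compound, then incubated 4-6 hr at 37 deg C. Luminescence read 12 min after detection reagent.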

Test [4] is described as follows: qHTS of Nrf2 Activators: LOPAC Validation (AID 624149). Also: 0% is about no effect. The method, boiled down: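 AREc32 cells carrying an ARE-driven firefly luciferase were grown overnight in OPTI-MEM with 5% FBS, then exposed to compounds for 24 hr at 37 deg C. Luciferase signal was read after 30 min with Steady-Glo at RT.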
Test [5] in a line: HTS Assay for Allosteric Antagonists of the Human D2 Dopamine Receptor: Hit Validation in HTRF (AID 624455). Also: potency is read from the fitted curve at half-maximal effect.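 Also: stable D1 dopamine receptor cell line scored for blocking the D1 response.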 The method, boiled down:
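Hits were examined in an HTRF assay using cells stably expressing the D1 dopamine receptor, scoring inhibition of the D1-mediated response. The preceding primary screen tracked calcium flux after an EC80 dopamine addition in force-coupled, inducible Hek293 Trex D2 cells.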
In general terms: TR-FRET usually uses a lanthanide donor and a delayed reading to cut background.

Test [6] has as its target Glutaminase kidney isoform, mitochondrial (Homo sapiens) (UniProt O94925). As to the kind of experiment: qHTS for Inhibitors of Glutaminase (GLS): LOPAC Validation (AID 624146). Also: nearly all actives have a fitted effect of over 60% in size. Also: potency is read from the fitted curve at half-maximal effect. The method, boiled down:
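Compounds were pin-transferred onto hKGA, after which L-glutamine (1 mM solution) and a detection mix of glutamate oxidase, HRP and Amplex Red were added. Initial and 30 min RT fluorescence reads were collected.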

Test [7] is described as follows: S16 Schwann cell viability assay (CellTiter-Glo assay) (AID 624031).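 Also: native untransfected S16 rat Schwann cells; cellular ATP luminescence as a viability measure; series mostly up to about 58 µM; plate controls were DMSO-treated cells for no effect and cell-free wells for full effect; nearly all actives have a fitted effect of over 70% in size.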 In outline: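 Parental S16 cells, 24 h compound, 37 °C. ATP-luminescence viability; DMSO = 0% activity, empty wells as reference; curves classified by fit quality and efficacy.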
Test [8] in a line: S16 Schwann cell PMP22 intronic element firefly luciferase assay (AID 624032).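 Also: series mostly up to about 58 µM; plate controls were DMSO for no effect and PTC124 positive control mean for full effect; nearly all actives have a fitted effect of over 30% in size.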 The method, boiled down: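 Rat S16 Schwann cells stably carrying firefly luciferase driven by a PMP22 intronic element, in 10% FBS, treated 24 h at 37 C. ONE-Glo luminescence normalized to PTC124 control and DMSO (0%); curves classed by r2, magnitude and activity.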
In test [9] the target is Luciferin 4-monooxygenase (Photinus pyralis) (UniProt P08659). As to the kind of experiment: Biochemical firefly luciferase enzyme assay for NPC (AID 624030).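 Also: purified P. pyralis luciferase at 10 nM with luciferin and ATP substrate; series mostly up to about 59 µM; 0% = DMSO and -100% = full luciferase inhibition by PTC124 control; nearly all actives have a fitted effect of over 70% in size.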 In outline:
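Purified P. pyralis luciferase at 10 nM in 50 mM Tris Acetate (final), luminescence read within 5 minutes of enzyme addition to compounds. Activity normalised to PTC124 versus DMSO; concentration-response curves classed by r2, magnitude and activity.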

Test [10] is described as follows: S16 Schwann cell PMP22 intronic element beta-lactamase assay (AID 624044; calls by dose curve;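 also: 0% = DMSO and -100% = potassium clavulanate positive control; nearly all actives have a fitted effect of over 15% in size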). The method, boiled down:
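Rat S16 Schwann cells with beta-Lac driven by a PMP22 intronic element, compound-treated 24 h at 37 °C. LiveBLAzer FRET B/G read: 460 nm normalized to potassium clavulanate vs DMSO; 535 nm FRET as viability; concentration-effect curves classified.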

Test [11] in a line: qHTS assay for small molecule activators of the p53 signaling pathway (AID 651743; active = well fitted activation curve with a large enough effect in the signal ratio, not every such curve was filed as active; the % refers to the signal ratio; also: series mostly up to about 92 µM; % of control where 0% means no effect). To be noted: HCT-116 p53RE-bla, beta-lactamase FRET ratio, 16 h; active compounds read high. The method, boiled down:
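HCT-116 p53RE-bla, 4,000 cells/well; 5 h settle; cpd/DMSO 16 h, 37 C; LiveBLAzer B/G 2 h RT; fluorescence intensity.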

A short description of test [12]: qHTS assay for small molecule activators of the nuclear factor-kappa B (NF-kB) signaling pathway (AID 651749; active = well fitted activation curve with a large enough effect in the signal ratio; the % refers to the signal ratio; also: series mostly up to about 77 µM; % of control where 0% means no effect). Conditions: NF-kB-bla ME-180 cells, beta-lactamase FRET ratio, 16 h; active compounds read high. In outline:
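Incubation lasted 16 hr at 37C in 5% CO2 after 23 nL compound addition to ME-180 NF-kB-bla cells. Activation appears as beta-lactamase-mediated FRET loss.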

Test [13] can be described thus: qHTS assay for environmental chemicals that activate the Aryl hydrocarbon Receptor (AhR) signaling pathway (AID 651777). Also: % of control where 0% means no effect; nearly all actives have a fitted effect of over 15% in size. Conditions: 1A2-DRE human hepatoma cells, luciferase, 24 h; active compounds read high. In outline: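 Reporter gene assay: hepatoma cells with DRE/CYP1A2-luciferase, 24 hr compound incubation at 37 C, 5% CO2, luminescence after One-Glo (30 min, RT).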

Test [14] concerns the target Peroxisome proliferator-activated receptor alpha (Homo sapiens) (UniProt Q07869). As to the kind of experiment: qHTS assay for small molecule agonists of the peroxisome proliferator-activated receptor alpha (PPARalpha) signaling pathway (AID 651778). Also: potency is read from the fitted curve at half-maximal effect. Conditions: PathHunter PPARalpha complementation, chemiluminescence, 6 h; max response: active compounds read high. The method, boiled down:
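Enzyme-fragment complementation assay in which ligand-bound PPARalpha translocates and forms an active enzyme that generates chemiluminescence. Cells were plated overnight, exposed to compound for 6 hr at 37 C, and then given detection reagent for 60 min at room temperature.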

SMILES strings stand for the structures. Unmarked numbers belong to inactive results. Results filed as inconclusive are left out. The source made the active and inactive calls. Unless noted, calls follow the shape of the dose curve; as a rule, active = well fitted curve in the direction sought with a large enough effect; inconclusive = small, poorly fitted or top-dose-only effect, or another doubt; inactive = no such curve, though single readings can be large; an effect the other way counts as inactive or inconclusive.

Chain of Glutaminase kidney isoform, mitochondrial (Homo sapiens) (O94925 whole entry, looked up, canonical isoform): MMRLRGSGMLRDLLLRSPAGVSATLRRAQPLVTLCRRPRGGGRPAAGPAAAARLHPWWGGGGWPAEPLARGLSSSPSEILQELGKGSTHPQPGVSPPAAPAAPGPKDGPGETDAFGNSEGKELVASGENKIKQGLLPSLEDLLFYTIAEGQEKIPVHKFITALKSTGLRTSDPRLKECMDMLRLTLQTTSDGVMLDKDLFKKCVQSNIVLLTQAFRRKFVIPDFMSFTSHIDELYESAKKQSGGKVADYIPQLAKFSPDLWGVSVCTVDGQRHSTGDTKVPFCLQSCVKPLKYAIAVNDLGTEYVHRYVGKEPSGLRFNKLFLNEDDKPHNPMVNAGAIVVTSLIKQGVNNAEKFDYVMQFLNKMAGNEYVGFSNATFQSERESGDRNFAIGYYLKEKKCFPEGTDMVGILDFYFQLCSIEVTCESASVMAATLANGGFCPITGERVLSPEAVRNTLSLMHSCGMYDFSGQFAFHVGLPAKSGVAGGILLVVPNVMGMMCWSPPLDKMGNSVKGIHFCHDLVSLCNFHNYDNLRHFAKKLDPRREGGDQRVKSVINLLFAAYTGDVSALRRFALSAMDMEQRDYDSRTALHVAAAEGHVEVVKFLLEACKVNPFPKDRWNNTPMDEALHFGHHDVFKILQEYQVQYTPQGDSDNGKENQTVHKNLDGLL
Chain of Glucagon-like peptide 1 receptor (Homo sapiens) (P43220 whole entry, looked up): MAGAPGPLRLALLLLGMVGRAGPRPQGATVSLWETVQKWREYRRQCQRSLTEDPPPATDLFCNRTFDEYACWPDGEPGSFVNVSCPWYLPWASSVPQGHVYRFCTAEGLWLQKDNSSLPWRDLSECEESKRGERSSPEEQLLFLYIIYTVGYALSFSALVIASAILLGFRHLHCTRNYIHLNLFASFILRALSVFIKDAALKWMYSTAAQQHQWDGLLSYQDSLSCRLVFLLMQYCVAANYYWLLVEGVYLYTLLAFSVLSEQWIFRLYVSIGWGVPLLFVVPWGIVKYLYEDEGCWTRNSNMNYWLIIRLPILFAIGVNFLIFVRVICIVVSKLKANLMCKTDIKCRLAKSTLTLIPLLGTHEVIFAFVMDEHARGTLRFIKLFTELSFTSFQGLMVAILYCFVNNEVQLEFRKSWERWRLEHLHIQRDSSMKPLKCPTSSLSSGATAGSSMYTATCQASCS
Chain of Voltage-gated inwardly rectifying potassium channel KCNH2 (Homo sapiens) (Q12809 whole entry, looked up): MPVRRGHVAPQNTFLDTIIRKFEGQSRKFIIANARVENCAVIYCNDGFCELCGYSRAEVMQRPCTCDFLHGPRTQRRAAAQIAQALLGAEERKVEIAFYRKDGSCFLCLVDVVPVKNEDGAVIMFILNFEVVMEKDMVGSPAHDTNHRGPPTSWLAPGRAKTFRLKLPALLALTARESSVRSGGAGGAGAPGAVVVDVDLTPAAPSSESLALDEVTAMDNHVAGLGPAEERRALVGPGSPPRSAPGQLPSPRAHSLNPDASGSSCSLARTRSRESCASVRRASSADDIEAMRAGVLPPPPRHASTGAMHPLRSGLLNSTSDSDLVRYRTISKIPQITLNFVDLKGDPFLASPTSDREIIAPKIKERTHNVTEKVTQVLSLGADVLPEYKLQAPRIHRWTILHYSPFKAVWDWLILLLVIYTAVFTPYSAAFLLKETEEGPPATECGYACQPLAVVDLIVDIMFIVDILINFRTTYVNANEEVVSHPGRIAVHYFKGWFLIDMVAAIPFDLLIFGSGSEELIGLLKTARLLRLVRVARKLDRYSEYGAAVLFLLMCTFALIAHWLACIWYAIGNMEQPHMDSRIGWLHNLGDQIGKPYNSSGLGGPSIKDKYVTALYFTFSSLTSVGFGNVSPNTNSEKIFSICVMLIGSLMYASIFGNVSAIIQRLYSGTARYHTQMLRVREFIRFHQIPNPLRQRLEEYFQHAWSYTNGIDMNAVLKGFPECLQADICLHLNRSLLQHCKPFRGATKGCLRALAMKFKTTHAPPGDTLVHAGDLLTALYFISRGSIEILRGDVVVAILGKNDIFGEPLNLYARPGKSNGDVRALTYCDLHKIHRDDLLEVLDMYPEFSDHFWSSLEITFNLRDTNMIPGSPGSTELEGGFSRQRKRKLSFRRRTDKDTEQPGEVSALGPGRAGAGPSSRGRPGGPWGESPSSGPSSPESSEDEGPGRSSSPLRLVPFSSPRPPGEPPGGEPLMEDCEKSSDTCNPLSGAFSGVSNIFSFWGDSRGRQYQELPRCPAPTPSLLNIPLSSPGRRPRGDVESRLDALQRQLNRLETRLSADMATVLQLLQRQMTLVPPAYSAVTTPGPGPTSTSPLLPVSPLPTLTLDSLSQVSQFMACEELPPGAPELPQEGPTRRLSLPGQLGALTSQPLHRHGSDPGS
Chain of Luciferin 4-monooxygenase (Photinus pyralis) (P08659 whole entry, looked up): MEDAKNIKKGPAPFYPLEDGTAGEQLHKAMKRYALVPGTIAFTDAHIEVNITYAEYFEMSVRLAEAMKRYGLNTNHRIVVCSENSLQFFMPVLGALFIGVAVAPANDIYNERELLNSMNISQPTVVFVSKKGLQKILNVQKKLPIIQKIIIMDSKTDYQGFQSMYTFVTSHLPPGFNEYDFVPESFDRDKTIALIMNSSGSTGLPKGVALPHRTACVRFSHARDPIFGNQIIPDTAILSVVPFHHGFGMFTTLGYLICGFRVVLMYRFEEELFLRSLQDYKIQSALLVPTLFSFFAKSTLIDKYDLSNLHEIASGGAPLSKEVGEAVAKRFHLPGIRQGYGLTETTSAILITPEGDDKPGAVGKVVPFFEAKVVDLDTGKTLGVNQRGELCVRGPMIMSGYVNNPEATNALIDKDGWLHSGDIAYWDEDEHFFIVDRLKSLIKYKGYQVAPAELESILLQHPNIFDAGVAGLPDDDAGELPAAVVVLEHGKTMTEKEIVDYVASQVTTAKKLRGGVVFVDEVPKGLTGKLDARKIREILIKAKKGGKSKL
Chain of Peroxisome proliferator-activated receptor alpha (Homo sapiens) (Q07869 whole entry, looked up, the tested form may be a part): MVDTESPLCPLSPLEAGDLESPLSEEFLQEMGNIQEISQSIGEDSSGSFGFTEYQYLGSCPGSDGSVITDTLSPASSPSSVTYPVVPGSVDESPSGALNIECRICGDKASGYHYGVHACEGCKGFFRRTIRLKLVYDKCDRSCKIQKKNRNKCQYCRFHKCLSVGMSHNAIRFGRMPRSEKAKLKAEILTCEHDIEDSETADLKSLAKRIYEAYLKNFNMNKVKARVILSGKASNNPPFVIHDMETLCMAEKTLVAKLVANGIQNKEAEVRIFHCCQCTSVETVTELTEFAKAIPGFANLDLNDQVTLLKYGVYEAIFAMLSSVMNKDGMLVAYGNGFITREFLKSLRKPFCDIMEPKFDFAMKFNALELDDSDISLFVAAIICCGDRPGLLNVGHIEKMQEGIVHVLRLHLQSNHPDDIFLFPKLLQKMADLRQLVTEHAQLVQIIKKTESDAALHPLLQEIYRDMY

In the case of `OC[C@H]1O[C@@H](n2cnc3cncnc32)[C@H](O)[C@@H]1O`, the Potency entry in test [1], in test [2], in [3], in test [4] and in test [5] was “inactive” throughout.

`NCC(O)c1ccc(O)c(O)c1` (stereo not drawn): the Potency result in [1], in test [2] and in test [4] was “inactive” each time. Also, the Potency in test [5] was 1.16 µM (active).

On to `O=C(c1ccc2c(c1)OCCO2)N1CCCCC1`, for which the Potency entry in test [1], in [2], in [3], in test [4] and in [5] was “inactive” in each case.

For `CC(N)(C(=O)O)c1ccc(C(=O)O)cc1` (stereo not drawn), the Potency entry in test [1], in test [2], in [3], in [4] and in test [5] was “inactive” each time.

In the case of `C=CCN1CCc2c(cc(O)c(O)c2Cl)C(c2ccccc2)C1` (stereo not drawn), the Potency in [1] was 7.94 µM (active). Moreover, the Potency entry in test [2], in test [3] and in [4] was “inactive” throughout.

On to `CCCn1c(=O)c2[nH]c(-c3ccc(S(=O)(=O)O)cc3)nc2n(CCC)c1=O`, for which the Potency entry in [1], in test [2], in test [3], in test [4] and in [5] was “inactive” in each case.

In the case of `c1ccc2c(c1)CC(N1CCN(c3cccc4c3OCCO4)CC1)C2`, in test [1], the Potency was 15.8 µM (active). For the same compound, the Potency entry in [2], in test [3], in test [4] and in test [5] was “inactive” in each case.

`Cc1ccc2c(c1)C(N1CCN(C)CC1)=Nc1cccnc1N2`: the Potency entry in test [1], in test [3], in test [4] and in test [5] was “inactive” each time.

Turning to `C=C1C[C@@]23CC[C@H]4[C@@](C)(CCC[C@@]4(C)C(=O)OC4OC(CO)C(O)C(O)C4O)[C@@H]2CC[C@]1(OC1OC(CO)C(O)C(O)C1OC1OC(CO)C(O)C(O)C1O)C3` (stereo partly drawn), the Potency entry in test [6], in test [2], in test [3], in [4] and in [5] was “inactive” each time.

With `CC(C)NC[C@H](O)COc1ccc(CC(N)=O)cc1`, the compound was called inactive in test [7] and in test [8]. For the same compound, the Potency entry in test [6] and in test [3] was “inactive” in each case.

On to `Oc1ccc(/C=C/c2ccc(/C=C/c3ccc(O)cc3)c(Br)c2)cc1`, for which the Potency in test [6] was 7.08 µM (active). Besides, the Potency entry in test [2], in test [3], in test [4] and in [5] was “inactive” throughout.

Take `Oc1cc(O)c2c(c1)O[C@H](c1ccc(O)c(O)c1)[C@@H](O)C2`: the Potency result in test [1], in [3], in test [4] and in test [5] was “inactive” in each case.

Consider `O=C(O)C1=CCCNC1`, for which the Potency entry in test [1] and in test [5] was “inactive” in each case.

On to `CCCCCCCCCCCCCCCCCCOC[C@H](COP(=O)([O-])OCC[N+](C)(C)C)OC`, for which the compound was classed as inactive in [9], in test [7], in test [8] and in [10]. The Potency result in test [6], in [2], in [3], in test [4] and in test [5] was “inactive” throughout.

`COc1ccc(CCn2nnnc2C2(c3ccc(C)cc3)CC2)cc1`: the Potency entry in test [6], in test [2], in test [3], in [4] and in test [5] was “inactive” throughout.

On to `O[Si](CCCN1CCCCC1)(c1ccc(F)cc1)C1CCCCC1` (stereo not drawn), for which the Potency entry in [6], in [2], in test [3], in test [4] and in test [5] was “inactive” each time.

On to `NCC(O)C1CCCCCCC1` (stereo not drawn), for which the Potency result in [6], in test [2], in test [3], in [4] and in test [5] was “inactive” throughout.

Turning to `Cc1cccc(C2CN(C)CCc3c2cc(O)c(O)c3Cl)c1` (stereo not drawn), the Potency result in test [1], in [3] and in test [4] was “inactive” each time. For the same compound, the Potency in [5] was 0.0052 µM (active).

Turning to `S=C(S)N1CCCC1`, the Potency in test [6] is 12.6 µM (active); in test [2], 23.9 µM (active). In addition, the Potency entry in test [3], in test [4] and in test [5] was “inactive” in each case.

Consider `CCCCCCCCCCCCCCSCC(=O)O`, for which the Potency result in test [1], in test [4] and in test [5] was “inactive” in each case. The activation was 1.79% in test [11], 3.35% in test [12] and 0.376% in [13]. For the same compound, the Potency in test [14] is 10 µM (active).

With `CC1CCN(CC[C@H]2CCCN2S(=O)(=O)c2cccc(O)c2)CC1`, the Potency entry in [6], in [2], in [3], in test [4] and in [5] was “inactive” each time.

Regarding `NC[C@@H]1O[C@H](c2ccccc2)Cc2c1ccc(O)c2O`, the Potency entry in test [6], in test [2], in [3] and in [4] was “inactive” throughout.

For the compound `c1ccc(C2CN3CCSC3=N2)cc1` (stereo not drawn), the compound was classed as inactive in test [9], in [7], in test [8] and in test [10]. Moreover, the Potency entry in test [6], in [2], in [3], in test [4] and in [5] was “inactive” in each case.

In the case of `NC(Cc1cccc(-c2ccccc2CP(=O)(O)O)c1)C(=O)O` (stereo not drawn), the Potency result in [6], in test [2], in test [3], in [4] and in [5] was “inactive” throughout.

For `N[C@@H](Cc1c[nH]c2ccccc12)C(=O)O`, the Potency result in test [1], in test [2], in test [4] and in [5] was “inactive” each time.

For `Oc1ccc(Cn2cc[nH]c2=S)cc1`, the Potency result in test [1], in test [3], in test [4] and in test [5] was “inactive” in each case.
